Measurements taken from the supplement of paper PMC10646978.
± gives the standard deviation.

Legend:
Details in all cases: modulator concentration 10 µM
[1] = system: RAW-Dual (murine macrophage reporter line); assay: NF-kB reporter (SEAP) activity fold change vs agonist alone; higher = enhanced NF-kB activity
Outline: (§1)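 Compound reached 10 μM final in each well by pin transfer, onto RAW-Dual murine macrophage reporter cells seeded at 50 000 per well in 384-well plates. After 1 hour at 37 °C, the cells were stimulated overnight with a PRR agonist. SEAP in the supernatant was read with QUANTI-Blue at 620 nm absorbance for NF-κB, and Lucia luciferase was read with QUANTI-Luc luminescence for IRF. Each signal was turned into fold change against the mean agonist-only control on the same plate, and two replicate plates were averaged with propagated errors.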

[2] = system: RAW-Dual (murine macrophage reporter line); assay: IRF reporter (Lucia luciferase) activity fold change vs agonist alone; higher = enhanced IRF activity
Outline: as §1

[3] = system: RAW-Dual (murine macrophage reporter line); assay: viability score (confluency relative to resting cells, overnight) (fraction); higher = more viable, active = viable (0.7 or more)
Outline: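 In 384-well plates, RAW-Dual macrophages received compound at a final 10 μM overnight. Two confluency masks were then made with IncuCyte software from IncuCyte images of all imaged wells. The viability score is defined as confluency relative to resting cells. Passing the cutoff required both masks to lie above 70% of resting cells.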

[4] = agonist: CpG ODN 1826 0.5 ug/mL

Row | Structure (SMILES) | NF-kB reporter [1, 4] | NF-kB reporter ([1]; agonist: LPS 0.1 ug/mL) | NF-kB reporter ([1]; agonist: MPLA […]) | IRF reporter ([2]; agonist: 3'3'-cGAMP 10 ug/mL) | IRF reporter ([2]; agonist: LPS 0.1 ug/mL) | IRF reporter ([2]; agonist: MPLA […]) | viability score [3]
1 | CCN(CC)CCNc1ccc(CO)c2sc3ccccc3c(=O)c12 [Prestw-355] | 0.178 ± 0.01 | 0.705 ± 0.065 | 1.09 ± 0.14 | 0.408 ± 0.024 | 0.964 ± 0.13 | 1.97 ± 0.17 | 0.907 (active)
2 | CN(C)CCCC1(c2ccc(F)cc2)OCc2cc(C#N)ccc21.O=C(O)C(=O)O (centres undefined) | 1.13 ± 0.21 | 1.12 ± 0.32 | 1.07 ± 0.077 | 0.836 ± 0.047 | 1.28 ± 0.3 | 1.29 ± 0.1 | 0.993 (active)
3 | O=C(Oc1ccc(O)c(CO)c1)c1ccccc1 | 1.15 ± 0.12 | 1.08 ± 0.071 | 1.06 ± 0.086 | 0.637 ± 0.1 | 0.888 ± 0.098 | 0.769 ± 0.16 | 1 (active)
4 | COC(CNC(=O)c1cc2ccccc2[nH]1)c1ccc(Cl)s1 (centres undefined) | 0.989 ± 0.23 | 1.06 ± 0.081 | 1.12 ± 0.11 | 0.917 ± 0.045 | 1.26 ± 0.14 | 1.48 ± 0.19 | 0.882 (active)
5 | Cl.Nc1c2c(nc3ccccc13)CCCC2 | 0.172 ± 0.048 | 0.751 ± 0.041 | 0.918 ± 0.06 | 0.616 ± 0.024 | 0.806 ± 0.25 | 0.837 ± 0.12 | 0.995 (active)
6 | N#Cc1ccc(C(=O)Nc2nc(-c3cccs3)c(C(=O)C(F)(F)F)s2)cc1 | 0.789 ± 0.091 | 1.06 ± 0.13 | 1.09 ± 0.17 | 0.958 ± 0.03 | 1.36 ± 0.21 | 1.54 ± 0.27 | 1.03 (active)
7 | Cc1ccc(OCC(O)CN2CCCCC2)c(C)c1.Cl (centres undefined) | 0.868 ± 0.15 | 1.05 ± 0.12 | 1.01 ± 0.15 | 0.857 ± 0.056 | 1.21 ± 0.12 | 1.28 ± 0.2 | 0.809 (active)
8 | O=C(Nc1ccon1)C1CN(C(=O)COc2ccccc2F)C1 | 1.08 ± 0.18 | 1.07 ± 0.14 | 1.04 ± 0.1 | 1.06 ± 0.042 | 1.25 ± 0.24 | 1.33 ± 0.2 | 0.992 (active)
9 | CC(=O)c1c(C)c2cnc(Nc3ccc(N4CCNCC4)cn3)nc2n(C2CCCC2)c1=O.Cl | 1.27 ± 0.47 | 1.14 ± 0.064 | 1.22 ± 0.1 | 0.363 ± 0.014 | 0.898 ± 0.16 | 0.966 ± 0.16 | 0.982 (active)
10 | O=[N+]([O-])c1cc(C(F)(F)F)ccc1N1CCN(CC=Cc2ccccc2)CC1 | 0.915 ± 0.078 | 1.07 ± 0.099 | 0.985 ± 0.071 | 0.976 ± 0.036 | 1.47 ± 0.24 | 1.14 ± 0.12 | 1.01 (active)
11 | CC(C)CSc1nnc2c(n1)[nH]c1ccccc12 | 1.06 ± 0.083 | 1.01 ± 0.072 | 0.967 ± 0.039 | 0.955 ± 0.2 | 1.05 ± 0.047 | 0.885 ± 0.14 | 0.998 (active)
12 | Cc1ccc(CNC(=O)C(=O)NC2CCCCC2)cc1 | 1 ± 0.094 | 0.956 ± 0.11 | 0.963 ± 0.091 | 0.97 ± 0.025 | 1.46 ± 0.2 | 1.11 ± 0.21 | 1.01 (active)
